Experimental data taken from PubChem BioAssay (Tox21).
Records with an inconclusive call do not appear. Active and inactive are the calls of the source. Unless noted, calls follow the shape of the dose curve; as a rule, active = well fitted curve in the direction sought with a large enough effect in the repeat runs; inconclusive = weak or mixed curves; inactive = no such curve, though single readings can be large; an effect the other way counts as inactive or inconclusive.

How the values were obtained:
[1] = qHTS assay to identify small molecule antagonists of the vitamin D receptor (VDR) signaling pathway - cell viability counter screen (AID 743225); also: % is scaled to controls: 0 for no effect and ±100 for the full control effect; nearly all actives have a fitted effect of over 50% in size
Method in brief: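 In this counter screen, VDR-bla HEK 293T cells receive test compound plus 3 nM final calcitriol for 16 h at 37C. Room-temperature steps of 2 h with the beta-lactamase substrate, then 30 min with CellTiter-Glo, precede the luminescence read.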

[2] = qHTS assay to identify small molecule agonists of the NFkB signaling pathway - cell viability counter screen (AID 1159515; calls by dose curve; also: series mostly up to about 61 µM; % is scaled to controls: 0 for no effect and ±100 for the full control effect; nearly all actives have a fitted effect of over 55% in size)
Method in brief: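 NFkB-bla ME-180 cells, 2,000/well, were plated overnight at 37 C, 5% CO2, then exposed to compounds in DMSO for 5 hr. After the bla FRET read, CellTiter-Glo was added to the same wells; luminescence was read after 30 min at room temperature.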

[3] = qHTS assay to identify small molecule agonists of the endoplasmic reticulum stress response signaling pathway (AID 1159516; active = well fitted activation curve with a large enough effect in the signal ratio in the repeat runs, not every such curve was filed as active; the % refers to the signal ratio; also: % is scaled to controls: 0 for no effect and ±100 for the full control effect)
Method in brief: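 CellSensor ESRE-bla HeLa cells, carrying a beta-lactamase reporter driven by the ER stress response element, were plated overnight and exposed to compounds for 5 hr at 37 C. Reporter activity was read as FRET substrate fluorescence after 2 hr at room temperature.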

[4] = qHTS assay to identify small molecule agonists of the endoplasmic reticulum stress response signaling pathway - cell viability counter screen (AID 1159517; calls by dose curve; also: series mostly up to about 61 µM; % is scaled to controls: 0 for no effect and ±100 for the full control effect; nearly all actives have a fitted effect of over 50% in size)
Method in brief: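 Luminescence readout: CellTiter-Glo, 30 min RT, same wells as the ESRE-bla reporter read. HeLa ESRE-bla, 1,500 cells/well, o/n 37 C; cpd 5 hr 37 C/5% CO2.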

[5] = qHTS assay to identify small molecule antagonists of the retinoid-related orphan receptor gamma (ROR-gamma) signaling pathway - cell viability counter screen (AID 1159520); also: % is scaled to controls: 0 for no effect and ±100 for the full control effect; nearly all actives have a fitted effect of over 50% in size
Method in brief: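 Tet-on ROR gamma CHO cells (1,000/well) were plated 4 hr, given compounds in DMSO for 2 hr at 37 C, then induced with 1 uM final doxycycline for 16 hr. Viability was read as ATP by CellTiter-Glo luminescence after 30 min.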

[6] = molecular target: Nuclear receptor ROR-gamma (Homo sapiens) (UniProt P51449); experiment: qHTS assay to identify small molecule antagonists of the retinoid-related orphan receptor gamma (ROR-gamma) signaling pathway (AID 1159521;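 also: CHO cells with doxycycline inducible ROR-gamma driving an RORE luciferase reporter; top concentration of the series differs between compounds; % is scaled to controls: 0 for no effect and ±100 for the full control effect; nearly all actives have a fitted effect of over 50% in size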)
Method in brief: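 Screening format: cell-based luciferase reporter in CHO cells with doxycycline-inducible RORγ. Compound pre-exposure lasts 2 h, doxycycline is 1 uM final, induction runs 16 h at 37 C, and ONE-Glo luminescence is read.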

[7] = qHTS assay to identify small molecule agonists of the AP-1 signaling pathway - cell viability counter screen (AID 1159525; calls by dose curve; also: nearly all actives have a fitted effect of over 55% in size)
Method in brief: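 ME-180 AP-1-bla, 2500 cells/well, Opti-MEM + 0.5% dialyzed FBS; overnight 37 °C; cpd 15-pt titration, 5 h 37 °C; CellTiter-Glo 30 min RT; luminescence read; normalised to TOAB and DMSO controls.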

[8] = qHTS assay to identify small molecule agonists of the AP-1 signaling pathway (AID 1159526; calls by dose curve; also: % is scaled to controls: 0 for no effect and ±100 for the full control effect)
[9] = molecular target: Retinoic acid receptor RXR-alpha (Homo sapiens) (UniProt P19793); experiment: qHTS assay to identify small molecule agonists of the RXR signaling pathway (AID 1159527; calls by dose curve; also: nearly all actives have a fitted effect of over 35% in size; also: potency is read from the fitted curve at half-maximal effect; as to activation: % is scaled to controls: 0 for no effect and ±100 for the full control effect)
Method in brief: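 Fluorescence ratio readout (460 vs 530 nm) from GeneBLAzer RXR-alpha HEK 293T cells after 16 hr compound treatment; cells seeded 5 hr beforehand in low-serum, charcoal-stripped medium.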

[10] = qHTS assay to identify small molecule agonists of the RXR signaling pathway - cell viability counter screen (AID 1159529)
Method in brief: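 Viability read-out for the RXR-alpha agonist qHTS: luminescent CellTiter-Glo signal after 30 min at RT. HEK 293T bla reporter cells, 2% charcoal-stripped FBS, 16 hr compound incubation; tetraoctyl ammonium bromide as cytotoxic control.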

[11] = qHTS assay to identify small molecule antagonists of the retinoic acid receptor (RAR) signaling pathway (AID 1159552)
Method in brief: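 Using a RARE-driven luciferase construct in C3RL4 cells, retinol at 1 uM final provided the agonist stimulus while compounds were co-applied. After 6 hours at 37 C, luminescence was recorded to flag inhibitors of retinol signaling.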

[12] = qHTS assay to identify small molecule agonists of the retinoic acid receptor (RAR) signaling pathway (AID 1159553); also: potency is read from the fitted curve at half-maximal effect; as to activation: % is scaled to controls: 0 for no effect and ±100 for the full control effect
Method in brief: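 C3RL4 cells carrying a RARE luciferase reporter were plated overnight at 37 C, then exposed to compounds in DMSO for 6 hr at 37 C and 5% CO2. Luminescence was read 30 min after luciferase reagent addition at room temperature.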

[13] = qHTS assay to identify small molecule antagonists of the estrogen related receptor (ERR) signaling pathway from Tox21 library - cell viability counter screen (AID 1224834); also: % is scaled to controls: 0 for no effect and ±100 for the full control effect; nearly all actives have a fitted effect of over 30% in size
Method in brief: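 ERR reporter cells were plated 6 h before compound addition, then exposed to test compounds in DMSO for 17.5 h at 37 C. Viability was read as CellTiter-Fluor fluorescence after a 30-minute incubation at 37 C.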

[14] = molecular target: Luciferin 4-monooxygenase (Photinus pyralis) (UniProt P08659); experiment: qHTS assay to identify small molecule inhibitors of firefly luciferase (AID 1224835); also: nearly all actives have a fitted effect of over 25% in size; also: potency is read from the fitted curve at half-maximal effect
Method in brief: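 Quantitative HTS format; KM concentrations of both substrates. Purified P. pyralis FLuc activity quantified from luminescence images.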

[15] = qHTS assay to identify small molecule agonists of the constitutive androstane receptor (CAR) signaling pathway - cell viability counter screen (AID 1224836); also: series mostly up to about 92 µM; % is scaled to controls: 0 for no effect and ±100 for the full control effect; nearly all actives have a fitted effect of over 45% in size
Method in brief: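 Multiplexed viability check: HepG2-CYP2B6-hCAR cells, 15-point compound dosing, 0.75 uM PK11195 final, 23 h at 37 C, CellTiter-Fluor fluorescence.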

[16] = qHTS assay to identify small molecule antagonists of the constitutive androstane receptor (CAR) signaling pathway - cell viability counter screen (AID 1224837); also: series mostly up to about 92 µM; % is scaled to controls: 0 for no effect and ±100 for the full control effect; nearly all actives have a fitted effect of over 45% in size
Method in brief: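 HepG2 cells stably expressing hCAR and a CYP2B6-2.2kb reporter were plated and pre-incubated 4 hr at 37 C/5% CO2, then given compounds at 15 concentrations plus 50 nM CITCO (final). After 23 hr, viability was read by CellTiter-Fluor fluorescence.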

[17] = molecular target: Nuclear receptor subfamily 1 group I member 3 (Homo sapiens) (UniProt Q14994); experiment: qHTS assay to identify small molecule antagonists of the constitutive androstane receptor (CAR) signaling pathway (AID 1224838); also: % is scaled to controls: 0 for no effect and ±100 for the full control effect; nearly all actives have a fitted effect of over 40% in size
Method in brief: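 HepG2 cells stably co-transfected with hCAR and a CYP2B6-2.2kb luciferase reporter were seeded 4 h before compound addition at 15 concentrations. Cells were stimulated with 50 nM CITCO (final) for 24 h at 37 C; luciferase luminescence was then read.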

[18] = qHTS assay to identify small molecule antagonists of the estrogen related receptor signaling pathway with the pleiotropic PPARgamma coactivator (PGC) from Tox21 10K library - cell viability counter screen (AID 1224840; active = well fitted cell-killing curve with a large enough effect in the repeat runs, not every such curve was filed as active; also: % is scaled to controls: 0 for no effect and ±100 for the full control effect; nearly all actives have a fitted effect of over 40% in size)
Method in brief: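 PGC/ERR cells were seeded at 2,000 cells/well and left 6 hours at 37 C/5% CO2 before pin-tool addition of compounds in DMSO. After 17.5 hours at 37 C, CellTiter-Fluor was added and fluorescence read 30 minutes later.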

[19] = qHTS assay to identify small molecule antagonists of the retinoid acid receptor (RAR) signaling pathway - cell viability counter screen (AID 1159551); also: % is scaled to controls: 0 for no effect and ±100 for the full control effect; nearly all actives have a fitted effect of over 35% in size
Method in brief: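 C3RL4 cells were seeded overnight at 37 C, then treated with compounds plus 1 uM (final) retinol for 6 h at 37 C. Viability was read as ATP by CellTiter-Glo luminescence after 30 min at room temperature.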

[20] = molecular target: Nuclear receptor subfamily 1 group I member 3 (Homo sapiens) (UniProt Q14994); experiment: qHTS assay to identify small molecule agonists of the constitutive androstane receptor (CAR) signaling pathway (AID 1224839);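 also: HepG2 cells stably carrying human CAR and a CYP2B6 luciferase reporter; series mostly up to about 92 µM; % is scaled to controls: 0 for no effect and ±100 for the full control effect; nearly all actives have a fitted effect of over 15% in size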
Method in brief: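 Using human hepatoma HepG2 cells engineered with hCAR and a CYP2B6-2.2kb reporter, 15-concentration compound series were incubated 24 h alongside PK11195 at 0.75 uM final, with luminescence quantified afterwards.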

Retinoic acid receptor RXR-alpha (Homo sapiens), sequence (P19793 whole entry, looked up): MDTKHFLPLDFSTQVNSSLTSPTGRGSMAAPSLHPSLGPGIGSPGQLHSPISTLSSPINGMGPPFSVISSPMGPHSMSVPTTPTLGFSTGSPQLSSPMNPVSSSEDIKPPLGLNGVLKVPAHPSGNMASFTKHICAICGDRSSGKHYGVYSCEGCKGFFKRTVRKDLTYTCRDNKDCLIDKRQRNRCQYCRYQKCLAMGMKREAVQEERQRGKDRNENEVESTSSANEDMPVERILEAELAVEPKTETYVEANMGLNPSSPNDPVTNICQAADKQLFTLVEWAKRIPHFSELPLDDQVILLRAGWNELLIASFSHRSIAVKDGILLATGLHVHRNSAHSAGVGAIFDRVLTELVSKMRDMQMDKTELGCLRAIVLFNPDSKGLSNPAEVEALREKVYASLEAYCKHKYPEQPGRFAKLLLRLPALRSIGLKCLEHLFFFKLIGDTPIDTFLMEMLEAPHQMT
Nuclear receptor subfamily 1 group I member 3 (Homo sapiens), sequence (Q14994 whole entry, looked up): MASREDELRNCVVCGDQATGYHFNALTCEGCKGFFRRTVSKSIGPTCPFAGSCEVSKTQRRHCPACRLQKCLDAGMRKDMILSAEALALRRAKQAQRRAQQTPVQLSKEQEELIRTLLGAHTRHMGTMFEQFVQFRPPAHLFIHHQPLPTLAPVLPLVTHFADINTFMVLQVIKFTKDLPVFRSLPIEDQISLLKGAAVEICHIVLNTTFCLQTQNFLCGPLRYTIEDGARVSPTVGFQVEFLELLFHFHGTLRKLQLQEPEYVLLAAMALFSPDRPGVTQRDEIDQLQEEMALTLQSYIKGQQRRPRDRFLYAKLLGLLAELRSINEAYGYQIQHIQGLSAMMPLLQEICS
Luciferin 4-monooxygenase (Photinus pyralis), sequence (P08659 whole entry, looked up): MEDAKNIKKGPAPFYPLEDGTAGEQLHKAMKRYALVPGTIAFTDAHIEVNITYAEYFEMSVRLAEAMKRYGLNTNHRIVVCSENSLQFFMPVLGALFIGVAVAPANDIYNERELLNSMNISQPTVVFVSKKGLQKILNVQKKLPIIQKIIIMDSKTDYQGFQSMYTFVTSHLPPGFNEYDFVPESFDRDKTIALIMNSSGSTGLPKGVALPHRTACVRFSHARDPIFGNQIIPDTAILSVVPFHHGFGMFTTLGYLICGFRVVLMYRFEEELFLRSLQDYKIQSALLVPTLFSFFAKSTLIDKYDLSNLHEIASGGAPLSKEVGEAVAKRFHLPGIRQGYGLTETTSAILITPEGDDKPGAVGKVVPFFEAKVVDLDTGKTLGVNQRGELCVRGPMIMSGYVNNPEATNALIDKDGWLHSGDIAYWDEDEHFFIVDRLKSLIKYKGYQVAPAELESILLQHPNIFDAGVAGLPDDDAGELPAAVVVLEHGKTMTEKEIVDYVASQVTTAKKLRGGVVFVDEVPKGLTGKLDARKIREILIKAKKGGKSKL

CCOC(=O)CC(C(C)=O)C(C)=O
inactive: outcome [1] | outcome [2] | Potency [3] | outcome [4] | outcome [5] | outcome [6] | outcome [7] | Potency [8] | Potency [9] | Potency [10] | outcome [11] | Potency [12] | outcome [13] | Potency [14] | outcome [15] | outcome [16] | outcome [17] | outcome [18]

CCCCC(CC)COC(=O)CC#N (stereo not drawn)
inactive: outcome [1] | outcome [2] | Potency [3] | outcome [4] | outcome [5] | outcome [6] | outcome [7] | Potency [8] | Potency [9] | Potency [10] | outcome [19] | outcome [11] | Potency [12] | outcome [13] | Potency [14] | outcome [15] | outcome [16] | outcome [18]

N=C(N)N1CCc2ccccc2C1
inactive: activity, negative = cytotoxic [2] 6.23% [at 6.95 µM] | activation [3] 1.42% [at 6.95 µM] | activity change, negative = cytotoxicity [4] 3.62% [at 6.95 µM] | activity, negative = cytotoxicity [5] 7.51% [at 8.39 µM] | activity change, negative = inhibition [6] -0.777% [at 8.39 µM] | viability change, negative = cytotoxic [7] 6.37% [at 6.97 µM] | activation [8] -0.863% [at 6.97 µM] | activation [9] 5.64% [at 6.98 µM] | activity change, negative = cytotoxicity [10] 2.64% [at 6.97 µM] | activity, negative = inhibition [11] -2.43% [at 8.39 µM] | activation [12] -0.224% [at 8.36 µM] | viability change, negative = cytotoxic [13] 2.84% [at 8.39 µM] | activity change, negative = inhibition [14] -2.87% [at 10.5 µM] | viability change, negative = cytotoxic [15] -1.33% [at 8.39 µM] | activity change, negative = cytotoxicity [16] 1.11% [at 8.39 µM] | viability change, negative = cytotoxic [18] -0.866% [at 8.39 µM]

O=C(O)Cc1c(Cl)ccc(Cl)c1Cl
inactive: outcome [1] | outcome [2] | Potency [3] | outcome [4] | outcome [5] | outcome [6] | outcome [7] | Potency [8] | Potency [9] | Potency [10] | outcome [11] | Potency [12] | outcome [13] | Potency [14] | outcome [15] | outcome [16] | outcome [17] | outcome [18]

CCCCN=C(N)N=C(N)N
inactive: outcome [1] | outcome [2] | Potency [3] | outcome [4] | outcome [5] | outcome [6] | outcome [7] | Potency [8] | Potency [9] | Potency [10] | outcome [11] | Potency [12] | outcome [13] | Potency [14] | outcome [15] | outcome [16] | outcome [17] | Potency [20] | outcome [18]

O=Cc1ccc(C(=O)O)cc1
inactive: outcome [1] | outcome [2] | Potency [3] | outcome [4] | outcome [5] | outcome [6] | outcome [7] | Potency [8] | Potency [9] | Potency [10] | outcome [11] | Potency [12] | outcome [13] | Potency [14] | outcome [15] | outcome [16] | outcome [17] | Potency [20] | outcome [18]

CN(C)CCc1c[nH]c2ccc(CS(=O)(=O)N3CCCC3)cc12
inactive: outcome [2] | Potency [3] | outcome [4] | outcome [5] | outcome [6] | outcome [7] | Potency [8] | Potency [9] | Potency [10] | outcome [11] | Potency [12] | outcome [13] | Potency [14] | outcome [15] | outcome [16] | outcome [17] | Potency [20] | outcome [18]

CC(C)(Sc1cc(C(C)(C)C)c(O)c(C(C)(C)C)c1)Sc1cc(C(C)(C)C)c(O)c(C(C)(C)C)c1
inactive: outcome [1] | outcome [2] | Potency [3] | outcome [4] | outcome [5] | outcome [6] | outcome [7] | Potency [8] | Potency [9] | Potency [10] | outcome [19] | outcome [11] | Potency [12] | outcome [13] | Potency [14] | outcome [15] | outcome [16] | outcome [18]

C=CC(=O)OCC[N+](C)(C)C
inactive: outcome [1] | outcome [2] | Potency [3] | outcome [4] | outcome [5] | outcome [6] | outcome [7] | Potency [8] | Potency [9] | Potency [10] | outcome [11] | Potency [12] | outcome [13] | Potency [14] | outcome [15] | outcome [16] | outcome [18]

CCCc1ncc(C(=O)O)s1
inactive: outcome [1] | outcome [2] | Potency [3] | outcome [4] | outcome [5] | outcome [6] | outcome [7] | Potency [8] | Potency [9] | Potency [10] | outcome [11] | Potency [12] | outcome [13] | Potency [14] | outcome [15] | outcome [16] | Potency [20] | outcome [18]

CC1(C)S[C@@H]2[C@H](NC(=O)Cc3ccccc3)C(=O)N2[C@H]1C(=O)O (tested in a mixture with another compound)
inactive: outcome [1] | outcome [2] | Potency [3] | outcome [4] | outcome [5] | outcome [6] | outcome [7] | Potency [8] | Potency [9] | Potency [10] | outcome [11] | Potency [12] | outcome [13] | Potency [14] | outcome [15] | outcome [16] | outcome [17] | outcome [18]

CC(C)C[P+](C)(CC(C)C)CC(C)C
inactive: outcome [1] | outcome [2] | Potency [3] | outcome [4] | outcome [5] | outcome [6] | outcome [7] | Potency [8] | Potency [9] | Potency [10] | outcome [11] | Potency [12] | outcome [13] | Potency [14] | outcome [15] | outcome [16] | outcome [17] | outcome [18]

CC(O)C(CO)C(C)O (stereo not drawn)
inactive: outcome [1] | outcome [2] | Potency [3] | outcome [4] | outcome [5] | outcome [6] | outcome [7] | Potency [8] | Potency [9] | Potency [10] | outcome [11] | Potency [12] | outcome [13] | Potency [14] | outcome [15] | outcome [16] | outcome [18]

C/C(=N\O)c1ccc(OCC(=O)N2CCCCC2)cc1
inactive: outcome [1] | outcome [2] | Potency [3] | outcome [4] | outcome [5] | outcome [6] | outcome [7] | Potency [8] | Potency [9] | Potency [10] | outcome [11] | outcome [13] | outcome [15] | outcome [16] | outcome [17] | outcome [18]
active: Potency [12] 3.76 µM | Potency [14] 12.3 µM

O=Cc1ccccc1S(=O)(=O)O
active: Potency [9] 9.77 µM
inactive: outcome [1] | outcome [2] | Potency [3] | outcome [4] | outcome [5] | outcome [6] | outcome [7] | Potency [8] | Potency [10] | outcome [11] | Potency [12] | outcome [13] | Potency [14] | outcome [15] | outcome [16] | Potency [20] | outcome [18]
